The text below walks through data of PubChem BioAssay AID1727 (National Center for Advancing Translational Sciences (NCATS), 2009).

Activity calls are given as the source filed them. Calls come from the whole dose curve; as a rule, active = well fitted curve in the direction sought with a large enough effect; inactive = no such curve, though single readings can be large or run the other way.

The target of the assay is Epidermal growth factor receptor (Homo sapiens) (UniProt P00533). Put plainly: Assay for Inhibitors of the ERK Signaling Pathway using a Homogeneous Screening Assay: EGFR L858R Kinase Inhibition. The following applies: EGFR L858R kinase biochemical inhibition assay; series mostly up to 65.8 µM. From the text: qHTS Assay for Inhibitors of the ERK Signaling Pathway using a Homogeneous Screening Assay
Epidermal growth factor receptor (Homo sapiens), sequence (P00533 whole entry L858R, looked up): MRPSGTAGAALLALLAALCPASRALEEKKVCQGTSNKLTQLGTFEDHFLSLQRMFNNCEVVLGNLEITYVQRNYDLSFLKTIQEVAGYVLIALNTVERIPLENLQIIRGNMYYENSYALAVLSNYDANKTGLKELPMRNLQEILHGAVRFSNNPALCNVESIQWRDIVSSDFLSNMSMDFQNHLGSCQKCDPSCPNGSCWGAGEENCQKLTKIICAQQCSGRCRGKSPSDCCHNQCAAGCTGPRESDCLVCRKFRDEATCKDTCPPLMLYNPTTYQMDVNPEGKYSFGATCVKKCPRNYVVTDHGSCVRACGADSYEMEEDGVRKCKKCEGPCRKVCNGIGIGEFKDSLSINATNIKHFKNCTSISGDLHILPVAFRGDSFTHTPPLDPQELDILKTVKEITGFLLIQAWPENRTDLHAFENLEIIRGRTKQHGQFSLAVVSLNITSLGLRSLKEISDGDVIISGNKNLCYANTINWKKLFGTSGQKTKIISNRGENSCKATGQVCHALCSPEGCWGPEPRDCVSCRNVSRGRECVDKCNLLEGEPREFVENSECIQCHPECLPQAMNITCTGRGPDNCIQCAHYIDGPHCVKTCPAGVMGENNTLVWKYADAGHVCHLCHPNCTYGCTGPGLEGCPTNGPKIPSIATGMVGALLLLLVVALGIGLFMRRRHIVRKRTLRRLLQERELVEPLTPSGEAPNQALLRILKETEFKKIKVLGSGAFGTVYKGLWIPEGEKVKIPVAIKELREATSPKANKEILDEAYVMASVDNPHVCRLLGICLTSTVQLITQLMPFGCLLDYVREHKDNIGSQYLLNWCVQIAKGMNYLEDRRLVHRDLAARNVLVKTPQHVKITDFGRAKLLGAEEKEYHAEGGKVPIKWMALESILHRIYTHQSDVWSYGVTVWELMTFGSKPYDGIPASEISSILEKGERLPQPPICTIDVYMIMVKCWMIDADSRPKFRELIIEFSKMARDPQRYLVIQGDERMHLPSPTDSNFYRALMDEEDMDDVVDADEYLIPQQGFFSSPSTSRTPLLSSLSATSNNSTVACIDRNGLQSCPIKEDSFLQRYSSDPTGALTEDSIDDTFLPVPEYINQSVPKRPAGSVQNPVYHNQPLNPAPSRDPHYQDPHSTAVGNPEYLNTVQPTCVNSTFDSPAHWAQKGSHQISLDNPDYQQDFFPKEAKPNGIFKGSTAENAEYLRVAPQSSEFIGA
NIH Chemical Genomics Center [NCGC]
NIH Molecular Libraries Screening Centers Network [MLSCN]
Assay Submitter (PI): Dr. Wei Zheng, NCGC/NIH
The Ras/extracellular-signal-regulated kinase (ERK) mitogen activated protein (MAP) kinase signaling pathway (ERK1/2 cascade) plays is a key role in transmitting signals from the cell surface to the nucleus (Nishida and Gotoh 1993; Chang and Karin, 2001). The cascade is initiated by the small G-protein Ras, which recruits Raf […], where activation occurs. Alternatively, this pathway can be activated by elevating intracellular cAMP.
Activation of the ERK pathway is essential in increased cell division and cell survival. Sustained and constitutive activation of the ERK pathway, however, has been linked to uncontrolled cell proliferation, increased cell survival, and tumor progression. Thus, the ERK has been as an attractive target for cancer chemotherapy in the past few years (Sebolt-Leopold and Herrera, 2004). Given its physiological and pathological importance, assessment of ERK phosphorylation has been broadly performed in both basic research and drug discovery. Most assays for the measurement of ERK phosphorylation use the antibody-based detection methods, such as western blot and ELISA. These assays require multiple reagent additions with cell wash steps and are not suitable for high-throughput screening.
The current cell-based ERK phosphorylation assay was performed using AlphaScreen platform. AlphaScreen is a two bead-based proximity-dependent chemical energy transfer luminescent assay platform. The assay reagents (ERK SureFire(TM) kit) were supplied from TGR BioSciences (Australia). […]
The HTRF kinase assay (components supplied as kit by Cisbio) was chosen for the EGFR and EGFR mutant enzyme assays that applied the time resolved fluorescence resonance energy transfer (TR-FRET) principle. […]
Consider `CCn1nc(-c2ccccc2)nc2c(=O)n(C)c(=O)nc1-2`, for which the compound was classed as inactive.
Take `Cc1nc2c(=O)n(C)c(=O)nc-2n(C)n1`: the outcome was inactive.
On to `CN1CCN(c2cccc3c2C(=O)c2ccccc2C3=O)CC1`, for which the compound was called inactive.
